Source: ChEMBL document CHEMBL4808148, “HDAC6 screening dataset using tau-based substrate in an enzymatic assay yields selective inhibitors and activators” (2021)
About 390 (7%) of roughly 5,600 compounds showed an effect of 50% or more. This is one part of a sample in which strong results are shown more often than they occur. Residues, ends and D or L forms follow the SMILES beside them.

What was measured:
[1] = biological target: T1, Protein deacetylase HDAC6 (Homo sapiens) (UniProt Q9UBN7); details: at 10 µM
T1 sequence (whole entry): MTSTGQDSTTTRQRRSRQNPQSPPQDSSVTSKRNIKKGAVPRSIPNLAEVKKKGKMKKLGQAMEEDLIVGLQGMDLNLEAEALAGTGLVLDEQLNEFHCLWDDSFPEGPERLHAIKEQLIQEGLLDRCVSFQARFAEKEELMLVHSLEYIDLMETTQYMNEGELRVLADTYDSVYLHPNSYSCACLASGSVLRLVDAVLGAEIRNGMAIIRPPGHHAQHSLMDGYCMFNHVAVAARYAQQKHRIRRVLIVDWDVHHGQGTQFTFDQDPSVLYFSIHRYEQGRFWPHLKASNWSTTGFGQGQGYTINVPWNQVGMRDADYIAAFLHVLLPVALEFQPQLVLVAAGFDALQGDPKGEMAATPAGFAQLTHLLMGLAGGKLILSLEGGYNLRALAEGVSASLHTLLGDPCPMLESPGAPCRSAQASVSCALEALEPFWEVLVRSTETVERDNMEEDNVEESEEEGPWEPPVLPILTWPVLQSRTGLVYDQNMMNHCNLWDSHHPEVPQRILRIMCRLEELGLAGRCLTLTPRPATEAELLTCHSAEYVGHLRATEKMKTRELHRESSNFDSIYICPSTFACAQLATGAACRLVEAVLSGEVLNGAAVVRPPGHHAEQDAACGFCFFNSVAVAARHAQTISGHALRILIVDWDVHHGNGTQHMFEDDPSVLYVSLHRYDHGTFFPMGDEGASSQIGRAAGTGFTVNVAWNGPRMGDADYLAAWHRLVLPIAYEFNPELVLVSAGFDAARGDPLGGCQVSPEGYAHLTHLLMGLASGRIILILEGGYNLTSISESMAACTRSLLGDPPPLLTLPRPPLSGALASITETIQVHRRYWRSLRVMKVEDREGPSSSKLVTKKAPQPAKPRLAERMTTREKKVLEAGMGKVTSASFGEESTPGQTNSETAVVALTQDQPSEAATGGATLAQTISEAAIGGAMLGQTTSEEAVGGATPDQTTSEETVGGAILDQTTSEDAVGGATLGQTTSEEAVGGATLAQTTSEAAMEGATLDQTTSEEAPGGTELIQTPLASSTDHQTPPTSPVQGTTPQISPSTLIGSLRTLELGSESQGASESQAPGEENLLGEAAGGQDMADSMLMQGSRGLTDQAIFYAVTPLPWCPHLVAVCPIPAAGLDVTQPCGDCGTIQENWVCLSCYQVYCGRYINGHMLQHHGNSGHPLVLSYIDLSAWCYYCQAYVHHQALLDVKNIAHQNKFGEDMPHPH

[2] = biological target: Protein deacetylase HDAC6 (Homo sapiens) (UniProt Q9UBN7); details: at 10 µM; remark: listed apart in the source

| Compound | inhibition [1] | inhibition [2] |
| --- | --- | --- |
| CCNC(=O)[C@@H]1CCCN1C(=O)[C@H](CCCNC(=N)N)NC(=O)[C@H](CC(C)C)NC(=O)[C@@H](C)NC(=O)[C@H](Cc1ccc(O)cc1)NC(=O)[C@H](CO)NC(=O)[C@H](Cc1c[nH]c2ccccc12)NC(=O)[C@H](Cc1cnc[nH]1)NC(=O)[C@@H]1CCC(=O)N1 | 41.1% | – |
| O=C(Nc1cc(C(F)(F)F)cc(C(F)(F)F)c1)Nc1c(Br)cc(Br)cc1-c1nnn[nH]1 | 0.45% | – |
| CC(=O)NS(=O)(=O)c1ccc(NC(=O)c2ccccc2C(=O)O)cc1 | -8.72% | – |
| COC1(C[S+]([O-])c2ccccc2)CCN(CCc2c[nH]c3ccc(F)cc23)CC1 (stereo not given) | 4.5% | – |
| CCCCCCCCCCCCCCCCCC(=O)OC[C@@H](O)[C@H]1OC[C@H](O)[C@H]1O | 1.06% | – |
| N[C@@H](CC(=O)N1CCn2c(nnc2C(F)(F)F)C1)Cc1n[nH]c2c(F)c(F)ccc12 | 18.7% | – |
| Cc1nc(-c2cccnc2)sc1C(=O)Nc1ccccc1-c1cn2c(CN3CCOCC3)csc2n1 | 11.9% | – |
| COc1nc(N)nc2c1ncn2[C@@H]1O[C@H](CO)[C@@H](O)[C@@H]1O | 35.9% | – |
| O=C(COc1ccc(Cl)cc1)N[C@H]1CC[C@H](NC(=O)COc2ccc(Cl)cc2)CC1 | -5.96% | – |
| TOCOFERSOLAN, CHEMBL2108106 | – | 6.6% |
| CCOC(=O)[C@H](CCc1ccccc1)N[C@@H](C)C(=O)N1C(=O)N(C)C[C@H]1C(=O)O | 15.9% | – |
| Cc1oc(=O)oc1COC(=O)C1=C([C@H]2CCCO2)S[C@@H]2[C@@H]([C@@H](C)O)C(=O)N12 | 31.1% | – |
| C[C@H](Oc1cc(-c2cnn(C3CCNCC3)c2)cnc1N)c1c(Cl)ccc(F)c1Cl | -7.32% | – |
| O=C1CC(=O)c2c(Cl)c(Cl)c(Cl)c(Cl)c21 | -2.09% | – |
| Nc1c(CC(=O)O)cccc1C(=O)c1ccc(Br)cc1 | 69.8% | – |
| CC(C)CC(NC(=O)C1CCCN1)C(=O)NCC(N)=O (stereo not drawn) (H-Pro-Leu-Gly-NH2; configuration not given here) | 40.6% | – |
| CCCCCCCCCCCCC/C=C/[C@@H](O)[C@@H](N)COP(=O)([O-])OCC[N+](C)(C)C | 23.4% | – |
| CC(C)(C(=O)O)c1ccc(C(=O)CCCN2CCC(OC(c3ccccc3)c3ccccc3)CC2)cc1 | 3.08% | – |
| OCCNC1CCCc2c1[nH]c1ccc(-c3ccccc3)cc21 (stereo not given) | 59.1% | – |
| C[C@@H]1COC(Nc2ccc3ncnc(Nc4ccc(OCc5nccs5)c(Cl)c4)c3c2)=N1 | 62.5% | – |
| O=C(Nc1ccc(S(=O)(=O)Nc2ccccc2Cl)c(Cl)c1)c1ccccn1 | 50.8% | – |
| CCCN(CCC)C(=O)C(CCC(=O)OCCCN1CCN(CCOC(=O)Cc2c(C)n(C(=O)c3ccc(Cl)cc3)c3ccc(OC)cc23)CC1)NC(=O)c1ccccc1 (stereo not given) | -4.35% | – |
| O=C1c2ccccc2CCC1CNCCc1ccc(O)cc1 (stereo not given) | 4.32% | – |
| Cc1cc(C)nc(NS(=O)(=O)c2ccc(NC(=S)NC(=O)COc3ccc(Br)cc3Cl)cc2)n1 | 19.5% | – |
| O=c1cc(-c2ccc(O)c(O)c2)oc2cc(O)cc(O)c12 | 100% | – |
| CCCCCCCCCCCCCCCc1cccc(OCC(=O)NCCO)c1 | -3.57% | – |
| COC(=O)c1ccc2c(c1)nc(NC(=O)c1ccccc1)n2CCCc1ccccc1 | -9.35% | – |
| Fc1ccccc1CNCc1ccc(-c2ccnc3[nH]ccc23)cc1 | 44.7% | – |

| Compound | inhibition [1] | inhibition [2] |
| --- | --- | --- |
| O=C(O)CCCNC(=O)c1cccnc1 | 28.7% | – |
| C[C@]12CCC(=O)C=C1CC[C@@H]1[C@@H]2[C@@H](O)C[C@]2(C)C(=O)CC[C@@H]12 | -0.5% | – |
| C[n+]1ccccc1CN=O | 10.8% | – |
| CN(C)CC/C=C1\c2ccccc2Sc2ccc(Cl)cc21 | 91.2% | – |
| Nc1nc(NC2CC2)c2ncn([C@H]3C=C[C@@H](CO)C3)c2n1 | -5.79% | – |
| Cn1cc(-c2cc(Oc3cc(F)c(NC(=O)C4(C(=O)Nc5ccccc5)CC4)cc3F)ccn2)cn1 | 13.7% | – |
| CNC(=O)Oc1ccccc1OC(C)C | 19.4% | – |
| O=C(Nc1ccc(S(=O)(=O)C(F)(F)F)cc1)C1=CCN(c2ncccc2C(F)(F)F)CC1 | 8.48% | – |
| COC(=O)C[C@@](O)(CCC(C)(C)O)C(=O)O[C@@H]1C(OC)=C[C@]23CCCN2CCc2cc4c(cc2[C@@H]13)OCO4 | -1.89% | – |
| CCN(CC)CCOc1ccccc1C(=O)CCc1ccccc1 | 2.33% | – |
| CC(C)OC(=O)CNC(=O)[C@H](CS)NC(=O)CC[C@H](N)C(=O)O | 45.1% | – |
| COC(=O)/C=C/C(=O)OCCN1C(=O)CCC1=O | -0.93% | – |
| CS(=O)(=O)CS(=O)(=O)OCCCl | 9.47% | – |
| C[C@@H](N[C@H]1CCCC[C@@H]1NC(=O)c1ccc(Cl)cc1)c1cccc2ccccc12 | 18.9% | – |
| O=C(O)c1ccc(N2N=C(Cc3ccccc3)/C(=C\c3ccc(-c4ccccc4F)o3)C2=O)cc1 | 5.2% | – |
| O=c1c2c[nH]c3ccccc3c-2nn1-c1ccc(Cl)cc1 | 97.1% | – |
| CC1=CC(=C(c2ccc(N)cc2)c2ccc(N)cc2)C=CC1=N | 57.5% | – |
| Cc1ccc(C23CNCC2C3)cc1 (stereo not given) | -3.02% | – |
| COc1cn(-c2ccc(-n3cccn3)cc2F)nc(-c2ccnn2-c2ccccc2)c1=O | 0% | – |
| CCC[C@@H]1CC(=O)N([C@@H](CC)C(N)=O)C1 | 29.1% | – |
| Brc1cc2c(cc1[C@@H]1Nc3ccccc3[C@@H]3C=CC[C@@H]31)OCO2.Brc1cc2c(cc1[C@H]1Nc3ccccc3[C@H]3C=CC[C@H]31)OCO2 | 2.38% | – |
| N#Cc1ccc(N2N=C3c4ccc(C(=O)O)cc4CC[C@@H]3[C@@H]2C2CCCC2)cc1Cl | 20.4% | – |
| CCOc1c2c(c(OCC)c3ccccc13)C(=O)N(c1ccc(CC(=O)NS(=O)(=O)c3ccccc3)cc1)C2 | 3.49% | – |
| CCOC(=O)Nc1nc2ccccc2[nH]1 | 34.2% | – |
| CN(C)CCCSc1ccccc1NC(=O)/C=C/c1ccccc1 | 97.2% | – |
| O=C1NC(O)CCN1[C@@H]1O[C@H](CO)[C@@H](O)[C@H]1O (stereo not given in full) | 15.9% | – |
| COc1cc(OC)c(/C=C2/C(=O)Nc3ccccc32)c(OC)c1 | -6% | – |
